In PubChem BioAssay (Tox21) one finds Potency data, which are given here for seven compounds.

A short description of experiment [1]: Nuclear factor erythroid 2-related factor 2/antioxidant responsive element (Nrf2/ARE) small molecule agonists: qHTS cell viability counter screen in human keratinocytes (AID 1919968; active means well fitted curve in the direction sought with a large enough effect in the repeat runs; an effect the other way counts as inactive or inconclusive; further: nearly all actives have a fitted effect of over 55% in size). The essentials: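 Seed 1,500 KeratinoSens cells per well, then incubate 5 h at 37 C/5% CO2. Add compounds in DMSO and incubate 23 h. Add CellTiter-Fluor, wait 1 h and read fluorescence.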
In general terms: Quantitative high-throughput screening tests each substance at several concentrations.

Experiment [2] in a line: Nuclear factor erythroid 2-related factor 2/antioxidant responsive element (Nrf2/ARE) small molecule agonists: luciferase reporter gene qHTS assay in human keratinocytes (AID 1919969). Further: nearly all actives have a fitted effect of over 35% in size. For orientation: A reporter such as luciferase makes a cellular process visible.
In experiment [3] the target is Gonadotropin-releasing hormone receptor (Homo sapiens) (UniProt P30968). Kind of experiment: Human gonadotropin-releasing hormone receptor (GnRHR) small molecule agonists, calcium flux assay in GnRHR-HEK293 cells (AID 1920063). Further: nearly all actives have a fitted effect of over 35% in size. The essentials:
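Cells: HEK293 stably expressing human GnRHR. Steps: overnight (18 h) culture, 1 h calcium dye loading at 37 C, compound addition, kinetic fluorescence read at 480/540 nm. Each compound tested at 15 concentrations in triplicate.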

The target of experiment [4] is KiSS-1 receptor (Homo sapiens) (UniProt Q969F8). Kind of experiment: Human kisspeptin (KISS1R) small molecule agonists, calcium flux assay in KISS1R-HEK293 cells (AID 1920064; active means well fitted curve in the direction sought with a large enough effect in the repeat runs; an effect the other way counts as inactive or inconclusive). The essentials: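 Cells plated and incubated 18 h; dye added, 1 h at 37 C; compounds in DMSO pinned in; signal read at 480/540 nm every second for 3 min. Each compound tested at 15 concentrations in triplicate.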
Chain of KiSS-1 receptor (Homo sapiens) (Q969F8 whole entry, looked up): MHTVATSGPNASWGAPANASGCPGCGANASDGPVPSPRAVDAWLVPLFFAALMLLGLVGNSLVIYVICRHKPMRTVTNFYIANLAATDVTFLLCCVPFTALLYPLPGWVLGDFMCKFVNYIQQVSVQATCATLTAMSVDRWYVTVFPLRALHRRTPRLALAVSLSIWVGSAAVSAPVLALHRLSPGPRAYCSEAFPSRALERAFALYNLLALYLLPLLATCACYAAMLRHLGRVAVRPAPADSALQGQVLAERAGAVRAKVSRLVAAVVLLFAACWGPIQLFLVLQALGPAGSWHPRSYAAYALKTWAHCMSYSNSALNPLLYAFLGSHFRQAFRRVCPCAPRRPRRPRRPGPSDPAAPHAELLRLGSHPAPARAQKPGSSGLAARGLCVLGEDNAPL
A general note: Calcium assays in cells follow changes in intracellular calcium, usually with a dye or a luminescent sensor.

Experiment [5] can be described thus: G protein-coupled receptor (GPCR) small molecule agonists, calcium flux assay: HEK293 wild type cell line counter screen (AID 1920065). In a few lines: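 Counter-screen of the Tox21 10K library for non-specific calcium release: dye-loaded cells received compounds in DMSO and were monitored by kinetic fluorescence (480/540 nm, 3 min). Fifteen concentrations, run in triplicate.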

Experiment [6] can be described thus: p53 small molecule agonists, cell-based qHTS assay with human liver microsomes (AID 1963577).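 Further: p53 response element beta-lactamase reporter cells with liver microsomes plus NADPH.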 The essentials: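 With metabolic activation: human liver microsomes (0.5 mg/mL final) plus NADPH (0.5 mg/mL final) added alongside compounds to p53RE-bla cells; 16 h 37 C exposure; beta-lactamase read by LiveBLAzer fluorescence.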
Experiment [7] is described as follows: p53 small molecule agonists, cell-based qHTS assay with rat liver microsomes (AID 1963578). The essentials: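 Metabolic activation by rat liver microsomes and NADPH, each 0.5 mg/mL final, added right after compounds to p53RE-bla reporter cells (4,000/well, plated 5 h earlier). 16 h at 37 C, then LiveBLAzer substrate for 2 h at room temperature in the dark; fluorescence read-out.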

A short description of experiment [8]: p53 small molecule agonists, cell-based qHTS assay with human liver microsomes: qHTS cell viability counter screen (AID 1963579). Further: nearly all actives have a fitted effect of over 45% in size. The essentials: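 Metabolic activation used human liver microsomes and NADPH, both 0.5 mg/mL final, over 16 hours at 37 C on p53RE-bla cells (4,000/well). Cytotoxicity measured by CellTiter-Glo luminescence, 30 min at room temperature.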

Experiment [9] can be described thus: p53 small molecule agonists, cell-based qHTS assay with rat liver microsomes: qHTS cell viability counter screen (AID 1963580). Further: nearly all actives have a fitted effect of over 45% in size. In a few lines:
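In HCT-116 cells carrying a p53 response element-bla reporter, compounds were metabolically activated in situ by rat liver microsomes with NADPH over 16 h. Cell ATP content then served as the cytotoxicity measure.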

Experiment [10] in a line: p53 small molecule agonists, cell-based qHTS assay: qHTS cell viability counter screen (AID 1963581). Further: nearly all actives have a fitted effect of over 45% in size. In a few lines:
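Cells: HCT-116 with p53 response element-driven beta-lactamase. Treatment: 16 h, 37 C, compounds in DMSO. Read: CellTiter-Glo luminescence after 30 min RT.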

A short description of experiment [11]: p53 small molecule agonists, cell-based qHTS assay (AID 1963582; active means well fitted activation curve with a large enough effect in the signal ratio in the repeat runs, not every such curve was filed as active; the % refers to the signal ratio). The essentials:
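Quantitative HTS in p53RE-bla cells: after a 5 h settling period, compounds delivered in DMSO were left on cells for 16 h at 37 C, and reporter induction was measured as fluorescence following 2 h substrate loading.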

For experiment [12], the target named is 5-hydroxytryptamine receptor 2A (Homo sapiens) (UniProt P28223). Kind of experiment: 5-hydroxytryptamine receptor 2A (HTR2A) small molecule antagonists, cell-based qHTS assay (AID 1963586). Further: nearly all actives have a fitted effect of over 45% in size. The essentials: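 Antagonist-mode intracellular calcium assay: DOI (4 nM) added after 5 min compound pre-incubation at room temperature to dye-loaded HTR2A-CHO cells. Fluorescence followed for 3 min, sampled every second.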
Chain of 5-hydroxytryptamine receptor 2A (Homo sapiens) (P28223 whole entry, looked up): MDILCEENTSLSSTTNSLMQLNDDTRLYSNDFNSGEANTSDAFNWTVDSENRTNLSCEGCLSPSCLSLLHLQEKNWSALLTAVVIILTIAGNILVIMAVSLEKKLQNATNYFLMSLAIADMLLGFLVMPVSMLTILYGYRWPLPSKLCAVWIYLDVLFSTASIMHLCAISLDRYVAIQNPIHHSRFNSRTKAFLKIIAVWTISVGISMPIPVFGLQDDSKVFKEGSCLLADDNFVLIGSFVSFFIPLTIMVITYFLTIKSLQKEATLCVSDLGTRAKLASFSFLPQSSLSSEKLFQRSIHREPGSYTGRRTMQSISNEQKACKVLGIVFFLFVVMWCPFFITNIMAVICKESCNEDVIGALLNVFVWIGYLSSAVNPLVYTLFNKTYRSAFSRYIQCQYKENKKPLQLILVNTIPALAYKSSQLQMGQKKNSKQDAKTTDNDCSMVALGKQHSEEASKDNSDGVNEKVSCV

Experiment [13] has the same target. Kind of experiment: 5-hydroxytryptamine receptor 2A (HTR2A) small molecule agonists, cell-based qHTS assay (AID 1963587). Further: nearly all actives have a fitted effect of over 30% in size. The essentials:
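HTR2A-CHO cells, plated 18 h at 37 C/5% CO2, dye-loaded 1 h at 37 C; compounds in DMSO added by pin tool (agonist mode). Intracellular calcium flux read as kinetic fluorescence on FDSS over 2 min at 1 s intervals.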

Experiment [14] deals with Muscarinic acetylcholine receptor M1 (Homo sapiens) (UniProt P11229). Briefly: Cholinergic receptor muscarinic 1 (CHRM1) small molecule antagonists, cell-based qHTS assay (AID 1963588). Further: nearly all actives have a fitted effect of over 40% in size. Further: potency means the concentration at half of the fitted maximal effect. In a few lines: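 CHRM1-CHO calcium-flux assay, antagonist mode. Cells were seeded 18 h, dye-loaded 1 h at 37 C and given compound for 5 min at RT, then acetylcholine was added at 50nM. FDSS fluorescence was read 3 min; 15 concentrations, three runs.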
Chain of Muscarinic acetylcholine receptor M1 (Homo sapiens) (P11229 whole entry, looked up): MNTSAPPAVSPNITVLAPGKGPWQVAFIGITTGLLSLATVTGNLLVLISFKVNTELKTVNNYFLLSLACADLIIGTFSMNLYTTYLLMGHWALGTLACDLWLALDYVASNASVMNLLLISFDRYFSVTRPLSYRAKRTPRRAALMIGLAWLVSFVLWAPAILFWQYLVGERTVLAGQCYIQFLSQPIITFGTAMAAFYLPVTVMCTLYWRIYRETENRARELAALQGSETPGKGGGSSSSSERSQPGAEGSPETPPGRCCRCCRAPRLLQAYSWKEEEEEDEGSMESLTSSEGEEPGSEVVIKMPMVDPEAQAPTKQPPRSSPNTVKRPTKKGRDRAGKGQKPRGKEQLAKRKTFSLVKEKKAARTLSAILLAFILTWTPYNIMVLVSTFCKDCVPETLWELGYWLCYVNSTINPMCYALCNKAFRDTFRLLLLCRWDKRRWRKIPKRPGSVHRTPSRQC

The target is the same in experiment [15]. Kind of experiment: Cholinergic receptor muscarinic 1 (CHRM1) small molecule agonists, cell-based qHTS assay (AID 1963589). Further: nearly all actives have a fitted effect of over 35% in size. In a few lines: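 Agonist-mode qHTS in CHO cells stably carrying human muscarinic M1. Intracellular calcium is tracked by fluorescence every second after compound transfer; each compound runs at 15 concentrations in three independent runs.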

Experiment [16] in a line: cAMP Responsive Elements (CRE) small molecule agonists, cell-based qHTS assay (AID 1963590). In a few lines:
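Agonist mode qHTS in CRE-bla HEK 293T cells: compounds dosed from DMSO for 3 h at 37 C/5% CO2, followed by LiveBLAzer B/G FRET substrate for 2 h at room temperature.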

Experiment [17] deals with Beta-2 adrenergic receptor (Homo sapiens) (UniProt P07550). Briefly: Adrenergic beta2 receptor (ADRB2) small molecule antagonists, cell-based qHTS assay (AID 1963592). Further: series mostly up to about 92 µM; nearly all actives have a fitted effect of over 50% in size. In a few lines: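 Cells (CHO, stable ADRB2 overexpression) incubated 18-20hr at 37C; compounds added from DMSO; agonist mix (1nM isoproterenol, 100uM IBMX, 25uM Ro-20-1724) added; 0.5hr RT; d2-cAMP and anti-cAMP-cryptate added; 1hr RT; 665/615 nm read.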
Chain of Beta-2 adrenergic receptor (Homo sapiens) (P07550 whole entry, looked up): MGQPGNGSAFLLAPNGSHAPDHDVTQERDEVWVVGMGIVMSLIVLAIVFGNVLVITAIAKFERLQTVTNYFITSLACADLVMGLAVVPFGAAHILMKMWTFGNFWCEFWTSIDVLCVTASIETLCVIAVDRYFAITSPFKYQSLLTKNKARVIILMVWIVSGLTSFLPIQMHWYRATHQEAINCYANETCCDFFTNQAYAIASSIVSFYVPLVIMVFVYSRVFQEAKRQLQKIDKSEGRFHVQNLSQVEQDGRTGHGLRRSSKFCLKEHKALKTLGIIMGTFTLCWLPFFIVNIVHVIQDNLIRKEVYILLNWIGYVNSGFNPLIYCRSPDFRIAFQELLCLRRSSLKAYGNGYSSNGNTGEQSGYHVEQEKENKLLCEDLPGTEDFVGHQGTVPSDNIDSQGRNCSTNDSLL

In experiment [18] the target is D(2) dopamine receptor (Homo sapiens) (UniProt P14416). Kind of experiment: Dopamine D2 receptor (DRD2) small molecule antagonists, cell-based qHTS assay (AID 1963595; active means well fitted inhibition curve with a large enough effect in the signal ratio in the repeat runs, with a control signal flat; the % refers to the signal ratio). In a few lines:
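DRD2-HEK293; 0.1 mM Ro20-1724; cpd 10 min RT; NKH477 200 nM + quinpirole 12 nM, 30 min RT; HTRF cAMP (cAMP-d2/anti-cAMP cryptate), 665/620 nm ratio after 1 h.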

The target is the same in experiment [19]. Kind of experiment: Dopamine D2 receptor (DRD2) small molecule agonists, cell-based qHTS assay (AID 1963594). Further: nearly all actives have a fitted effect of over 35% in size. In a few lines: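 HEK293 cells stably expressing DRD2 were cultured 24 h at 37 C, then given Ro20-1724 (0.1 mM final) and compounds for 10 min at room temperature. NKH477 (200nM) was then added for 30 min. cAMP was read by HTRF.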
A short description of experiment [20]: cAMP Responsive Elements (CRE) small molecule antagonists, cell-based qHTS assay (AID 1963591; active means well fitted inhibition curve with a large enough effect in the signal ratio in the repeat runs, not every such curve was filed as active; the % refers to the signal ratio). In a few lines: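 Antagonist mode: test compounds are co-incubated with the adenylyl cyclase activator NKH477 (0.25 uM final) on CRE-bla HEK293T cells for 3 h at 37 °C, followed by LiveBLAzer substrate loading.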

The structures appear in SMILES notation. Values joined by “and” are separate entries in the source; they are usually repeats but may differ in a detail not shown here. Equal entries are not always repeated. Records with an inconclusive call do not appear. Where a structure was tested more than once in an assay, its records may differ in their call. Active and inactive are the calls of the source. Unless noted, the call rests on the fitted dose curve.

Chain of Gonadotropin-releasing hormone receptor (Homo sapiens) (P30968 whole entry, looked up): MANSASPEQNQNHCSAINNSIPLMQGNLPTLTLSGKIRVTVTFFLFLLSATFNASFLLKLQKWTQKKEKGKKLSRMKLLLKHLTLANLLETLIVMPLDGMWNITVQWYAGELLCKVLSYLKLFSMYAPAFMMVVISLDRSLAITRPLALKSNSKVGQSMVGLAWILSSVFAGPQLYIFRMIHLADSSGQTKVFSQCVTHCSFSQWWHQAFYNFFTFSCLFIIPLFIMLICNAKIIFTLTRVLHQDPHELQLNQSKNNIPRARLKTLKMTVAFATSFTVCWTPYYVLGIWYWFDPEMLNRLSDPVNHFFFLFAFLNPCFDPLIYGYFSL
Chain of D(2) dopamine receptor (Homo sapiens) (P14416 whole entry, looked up): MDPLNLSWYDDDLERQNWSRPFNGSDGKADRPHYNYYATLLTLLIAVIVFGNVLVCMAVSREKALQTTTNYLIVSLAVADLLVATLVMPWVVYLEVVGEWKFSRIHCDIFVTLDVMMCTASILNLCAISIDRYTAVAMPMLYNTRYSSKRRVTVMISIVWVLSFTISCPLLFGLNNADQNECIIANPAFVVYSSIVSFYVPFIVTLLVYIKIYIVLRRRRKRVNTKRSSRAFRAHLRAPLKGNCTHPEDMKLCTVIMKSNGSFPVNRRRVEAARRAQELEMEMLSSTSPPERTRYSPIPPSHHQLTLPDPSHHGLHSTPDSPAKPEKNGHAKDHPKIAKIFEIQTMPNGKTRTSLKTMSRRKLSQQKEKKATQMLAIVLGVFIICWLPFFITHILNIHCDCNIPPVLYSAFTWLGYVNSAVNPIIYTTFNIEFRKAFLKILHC

Regarding `O=C=NCCCCCCN=C=O`, the Potency result in experiment [1], in [2], in [3], in experiment [4], in experiment [5] and in experiment [6] was “inactive” in each case. For the same compound, the Potency result in experiment [7], in experiment [8], in experiment [9], in experiment [10], in experiment [11] and in [12] was “inactive” in each case. The Potency entry in experiment [13], in experiment [15], in [16], in experiment [17] and in experiment [18] was “inactive” each time. For the same compound, the Potency entry in [14] was “inactive and 27 µM (active)”.
Take `C=CC(=O)OCCCCCCCC(C)C`: the Potency entry in experiment [1], in [2], in [3], in [4], in experiment [5] and in [6] was “inactive” throughout. The Potency entry in [7], in [8], in [9], in experiment [10], in experiment [11] and in experiment [12] was “inactive” each time. The Potency result in [13], in experiment [14], in experiment [15], in experiment [16], in [17] and in experiment [19] was “inactive” throughout. Besides, the Potency result in experiment [18] is “inactive”.
For the compound `CCCCCCC(=O)O`, the Potency result in experiment [1], in experiment [2], in experiment [3], in experiment [4], in experiment [5] and in experiment [6] was “inactive” in each case. Moreover, the Potency entry in experiment [7], in experiment [8], in [9], in [10], in experiment [11] and in [12] was “inactive” each time. Also, the Potency entry in [13], in [14], in experiment [15], in experiment [16], in experiment [17] and in experiment [19] was “inactive” each time. Besides, in [18], the Potency result was “inactive”.
On to `O=C=Nc1ccc(Cc2ccc(N=C=O)cc2)cc1`, for which the Potency result in experiment [1], in [2], in [3], in [4], in [5] and in experiment [6] was “inactive” in each case. For the same compound, the Potency entry in experiment [7], in experiment [8], in experiment [9], in experiment [10], in experiment [11] and in experiment [12] was “inactive” in each case. Also, the Potency entry in experiment [13], in experiment [14], in [15], in experiment [16], in experiment [20] and in [17] was “inactive” in each case. Moreover, the Potency entry in experiment [19] and in experiment [18] was “inactive” in each case.
With `O=C(O)CC(C(=O)O)C(CC(=O)O)C(=O)O` (stereo not drawn), the Potency result in experiment [1], in experiment [2], in experiment [3], in experiment [4], in experiment [5] and in experiment [6] was “inactive” each time. Further, the Potency entry in experiment [7], in experiment [8], in experiment [9], in [10], in experiment [11] and in [12] was “inactive” throughout. Further, the Potency entry in experiment [13], in experiment [14], in experiment [15], in experiment [16], in experiment [20] and in experiment [19] was “inactive” each time. Further, the Potency entry in [18] was “inactive”.
Turning to `C=CCOC(=O)CC(C)C`, the Potency result in experiment [1], in experiment [2], in experiment [3], in experiment [4], in [5] and in [6] was “inactive” throughout. For the same compound, the Potency entry in experiment [7], in experiment [8], in experiment [9], in experiment [10], in [11] and in experiment [12] was “inactive” in each case. Besides, the Potency result in [13], in [14], in experiment [15], in experiment [16], in [20] and in experiment [19] was “inactive” throughout. The Potency entry in experiment [18] was “inactive”.
As for `Cc1ccc(C)c(C)c1`, the Potency result in experiment [1], in experiment [2], in [3], in experiment [4], in experiment [5] and in experiment [6] was “inactive” each time. Further, the Potency entry in [7], in experiment [8], in [9], in experiment [10], in [11] and in [12] was “inactive” in each case. The Potency entry in [13], in [14], in experiment [15], in experiment [16], in [17] and in experiment [19] was “inactive” each time. Further, the Potency result in experiment [18] is “inactive”.
